Source: PubChem
Hits are enriched below; roughly 3.9% of the tested compounds scored in any of these assays.
Mot1-301 SUMO: inhibitors of SUMOylation pathway: yeast Mot1-301 growth rescue; 1% of 320,000 active; AID 2716; S. cerevisiae Mot1-301 growth rescue, ATP luminescence, 38.5C; percent above DMSO median, 100 means doubled; growth rescue, % at 18.8 µM;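 active = every valid replicate shows activation above 250% relative to neutral control wells; inactive = the rest, any valid replicate at or below 250%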;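 note: OY570 slx delta 5 strain wells were the positive control but not used for scaling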
CDK5 p35 inh: blocks human CDK5/p35 kinase activity. 0.01% of 330,000 active. Recombinant CDK5/p35, ADP-Glo luminescence, 60 min. inhibition, % at 10 µM;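 active = highest replicate inhibition of at least 50% and at least 75% of replicates reaching 50%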;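 note: plate controls were DMSO neutral control for no effect and GW8510 at 10 µM for full effect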
NSD2 inh: NSD2 (human) methyltransferase inhibition | O96028 | NSD2 peptide methylation, AlphaScreen, 120 min | inhibition, % at 12.5 µM | 0.54% of 310,000 active | AID 743445; in the data active = inhibition above about 50%
ALR inh: human ALR oxidase inhibition via reduced H2O2; P55789; purified ALR, DTT oxidation, H2O2 HRP-luminol luminescence; inhibition, % (test concentration not listed); 3.8% of 290,000 active;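 active = mean replicate inhibition above about 79%, with every replicate also reaching it, limit read from the data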
Target sequence (P55789 whole entry, looked up): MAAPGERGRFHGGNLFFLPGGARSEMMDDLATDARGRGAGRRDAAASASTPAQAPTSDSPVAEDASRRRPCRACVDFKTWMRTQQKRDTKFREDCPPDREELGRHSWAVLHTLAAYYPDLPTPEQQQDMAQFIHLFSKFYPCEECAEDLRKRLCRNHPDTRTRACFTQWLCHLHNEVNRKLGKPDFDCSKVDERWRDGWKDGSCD
Casp6 inh: caspase-6 (human) enzyme inhibition. inhibition, % at 12.5 µM. 0.53% of 350,000 active. P55212. purified caspase-6, Z-VEID-R110 cleavage fluorescence;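 active = mean inhibition across replicates at least about 35%, with every replicate also reaching that limit, limit read from the data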;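 note: 0% = median of neutral control wells and 100% = no fluorescence left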
Target sequence (P55212 24-179 limits assumed): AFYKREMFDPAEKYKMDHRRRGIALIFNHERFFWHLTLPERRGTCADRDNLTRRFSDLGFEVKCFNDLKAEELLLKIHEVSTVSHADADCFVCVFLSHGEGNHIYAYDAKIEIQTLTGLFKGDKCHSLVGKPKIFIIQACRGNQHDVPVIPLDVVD
Target sequence (P55212 194-293 limits assumed): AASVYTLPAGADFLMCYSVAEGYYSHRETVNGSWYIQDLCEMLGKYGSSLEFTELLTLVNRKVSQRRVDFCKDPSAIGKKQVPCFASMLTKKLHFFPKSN
N-glyco inh: N-linked glycosylation inhibition. D54 ERlucT glycosylation luciferase reporter, 24 h; percent of 100 nM tunicamycin response. reporter increase, % at 12.5 µM. 0.23% of 360,000 active. AID 588692;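 active = mean luciferase reporter signal, scaled so untreated is 0 and the glycosylation-blocking control 100, at or above a set limit in every replicate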;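 note: luciferase carries N-glycosylation sites so blocking glycosylation raises the light; 0% = median of neutral control wells and 100% = median of 100 nM tunicamycin wells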
* hit, by the source's call; · = no result shown.

SMILES	Mot1-301 SUMO	CDK5 p35 inh	NSD2 inh	ALR inh	Casp6 inh	N-glyco inh
CCOc1ccc(C2NC(=O)c3sc(=S)n(-c4ccccc4)c3N2)cc1 (configuration not stated)	29	-1	3	81*	3	2
O=C(NCCN1CCN(c2cccc(Cl)c2)CC1)C1CCCN(S(=O)(=O)c2cnc[nH]2)C1 (configuration not stated)	-9	0	·	96*	-1	0
COc1ccccc1-c1nnc(SCC(=O)Nc2ccc3[nH]c(=O)[nH]c3c2)n1N	-31	2	-1	98*	2	1
CCOc1cc(/C=C(\C(=O)O)c2ccc(S(=O)(=O)N3CCCC3)s2)ccc1OC	-1	1	0	-4	2	0
Cc1oc(-c2ccc(Cl)cc2)nc1CS(=O)CC(=O)NCCN1CCCCCC1 (configuration not stated)	-7	1	1	99*	-71	4
CN1C(=O)c2cc(NS(C)(=O)=O)ccc2OC[C@H]2O[C@H](CC(=O)N3CCOCC3)CC[C@@H]21	·	·	·	·	3	·
Cc1cc(C)cc(NC(=O)C2C3C=CC(O3)C2C(=O)O)c1 (configuration not stated)	6	0	0	7	4	2
O=C(C[C@H]1CC[C@@H](NC(=O)c2cccc(F)c2)[C@H](CO)O1)NCc1ccc(Oc2ccccc2)cc1	·	·	·	·	1	·
CCN(CC)c1ccc(/C=C2\C(=N)N3N=C(CC(=O)N4CCOCC4)SC3=NC2=O)cc1	-5	0	7	98*	2	2
CCCc1nccn1S(=O)(=O)c1cc(OC)ccc1OC	·	0	6	-1	·	2
COc1cc(NC(=O)C2CCCC2)c(OC)cc1Cl	18	-2	1	30	·	1
C[C@@]12C(=O)Nc3ccc(Br)cc3C(=O)N1[C@H]1c3cc(Br)ccc3OC[C@@H]1[C@@H]2c1ccccc1	0	-2	·	-1	-3	15
Cc1ccc2nc(C)cc(N/N=C/c3ccccc3O)c2c1	-9	2	3	99*	-1	1
CCCN(CCC)CCNC(=O)c1cc2c(-c3ccc(Cl)cc3)nn(C)c2s1	31	24	3	-10	-12	12
Cc1ccc(-n2c(-c3nn(C)c(C)c3Cl)n[nH]c2=S)cc1	-15	0	-2	86*	·	0
C=C1CC(C(=O)N/N=C/c2ccc(O)cc2)C1	-3	0	1	100*	·	1
O=C(C[C@H]1CC[C@@H]2[C@H](COC[C@H](O)CN2Cc2cc(F)ccc2F)O1)N1CCc2ccccc2C1	·	·	·	·	3	·
CC(C)=C(NC(=O)c1ccccc1)C(=O)N/N=C/c1ccc(O)cc1	-7	1	-2	99*	·	-1
CC(C)C(C(=O)O)N1C(=O)/C(=C/C=C/c2ccco2)SC1=S (configuration not stated)	23	-24	·	99*	·	0
Oc1ccc(-c2n[nH]c(=S)n2-c2ccc3c(c2)OCCO3)c(O)c1	8	6	3	86*	·	2
CC(=O)NC1C(=O)N(CCN2CCOCC2)c2ccc(F)cc21 (configuration not stated)	-21	1	-4	-25	52*	1
COc1cccc(CNCC(=O)Nc2ccc(N3CCOCC3)cc2)c1	-3	0	1	99*	-2	0
C[C@@H]1CN([C@H](C)CO)C(=O)c2cc(NC(=O)Nc3ccc4c(c3)OCO4)ccc2O[C@H]1CN(C)Cc1ccc(C(F)(F)F)cc1	·	·	·	·	1	·
C[C@@H]1CN([C@H](C)CO)C(=O)c2cc(NC(=O)NC3CCCCC3)ccc2O[C@@H]1CN(C)S(=O)(=O)c1ccc(F)cc1	·	·	·	·	0	·
CCCCCCCCN1[C@@H](CC(=O)O)c2cc(C(F)(F)F)ccc2S1(=O)=O	-1	0	·	98*	5	15
SMILES	Mot1-301 SUMO	CDK5 p35 inh	NSD2 inh	ALR inh	Casp6 inh	N-glyco inh
C[C@@H](NC(=O)C[C@@H]1C=C[C@H](NC(=O)CN2CCOCC2)[C@H](CO)O1)c1ccccc1	·	·	·	·	0	·
CSc1ccc(/C=C2\C(=N)N3N=C(CC(=O)N4CCOCC4)SC3=NC2=O)cc1	-5	-4	8	6	-1	2
CCOc1cc(/C=N/NC(=O)C(=O)N2CCCC2)ccc1O	-5	-1	1	99*	2	0
CCc1ccc(/C=C2\C(=N)N3N=C(CC(=O)N4CCCCC4)SC3=NC2=O)cc1	4	-3	0	5	0	0
CC(=O)Nc1ccc(SCC(=O)c2cc(C)n(C)c2C)cc1	-6	2	-3	99*	·	2
c1cc2c(cc1CNc1ccc(N3CCOCC3)cc1)OCO2	4	-2	·	98*	-1	1
O=C(CNC(=O)c1ccc2c(c1)OCCO2)N/N=C/c1ccc(O)cc1O	9	-1	-1	27	·	-1
O=c1cc(CN2CCN(c3ccccc3O)CC2)nc2sccn12	482	1	2	99*	·	0
Oc1ccc(N=Nc2ccc3c(c2)OCCO3)c(O)c1	4	-2	-6	·	-2	-17
COc1cc(C2(c3ccc(O)c(OC)c3)C(=O)Nc3c(C)cc(Br)cc32)ccc1O	79	0	1	80*	9	-1
CCN(CC)c1ccc(NC(=O)c2nc3nc(C)cc(C(F)F)n3n2)cc1	12	-1	·	99*	-1	-1
C=CCN=C1NN=C(c2cc(C)n(CCOC)c2C)CS1	-8	-4	9	-1	0	-5
CC=Cc1ccc2n(c1=O)C[C@@H]1[C@@H](CO)[C@H](C(=O)NCc3ccccc3)N(C)[C@H]21 (mixture of isomers)	·	·	·	·	0	·
O=C(NCc1ccco1)C1CC(=O)N(c2cccc(Cl)c2)C1 (configuration not stated)	-17	0	-1	23	2	-1
C[C@H](CO)N1C[C@H](C)[C@@H](CN(C)Cc2ccc(F)cc2)Oc2ncc(C#CCN(C)C)cc2C1=O	·	·	·	·	-1	·
COc1ccc(NC(=O)N(C)C[C@H]2Oc3c(NC(=O)c4cnccn4)cccc3C(=O)N([C@H](C)CO)C[C@@H]2C)cc1	·	·	·	·	-4	·
O=C(CCN1CCOCC1)N1CCCC(Nc2ccc(F)cc2)C1 (configuration not stated)	0	0	2	55	-3	1
COc1ccc(/C=N/Nc2cc(C)nc3ccc(OC)cc23)c(OC)c1	23	4	-5	86*	24	-23
C[C@@H]1CN([C@H](C)CO)C(=O)Cc2cc(NC(=O)Nc3ccc(F)cc3)ccc2O[C@H]1CN(C)C(=O)Nc1ccc2c(c1)OCO2	·	·	·	·	0	·
COC(=O)c1cc(Br)c(=O)n(CCc2ccc(F)cc2)c1	-15	0	0	-7	·	1
Nc1c(C(=O)N/N=C/c2cccnc2)oc2nc(-c3ccco3)cc(-c3ccco3)c12	-8	·	8	-26	89*	3
Cc1cc(N2CCN(C)CC2)nc2ccc(NC(=S)N3CCN(c4ccc(F)cc4)CC3)cc12	1	1	-2	·	-29	-4
